Screens as filed in PubChem.
TRPML1 blocker = inhibitors of human TRPML1 channel; activity change, negative = inhibition, % (concentration not given with the values); Q9GZU1; TRPML1-inducible cells, Ca2+ dye fluorescence, FDSS; hits give low values; inhibition of EC80 agonist-evoked calcium signal; actives 0.02% (n = 390,000); AID 624415; in the data active means activity change below about -50%; inconclusive means between about -30% and that limit;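 further: stimulus is agonist 54-4 at its EC80 concentration; on the % scale 0 is the no-effect control and ±100 the full control effect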
Target sequence (Q9GZU1 whole entry, looked up): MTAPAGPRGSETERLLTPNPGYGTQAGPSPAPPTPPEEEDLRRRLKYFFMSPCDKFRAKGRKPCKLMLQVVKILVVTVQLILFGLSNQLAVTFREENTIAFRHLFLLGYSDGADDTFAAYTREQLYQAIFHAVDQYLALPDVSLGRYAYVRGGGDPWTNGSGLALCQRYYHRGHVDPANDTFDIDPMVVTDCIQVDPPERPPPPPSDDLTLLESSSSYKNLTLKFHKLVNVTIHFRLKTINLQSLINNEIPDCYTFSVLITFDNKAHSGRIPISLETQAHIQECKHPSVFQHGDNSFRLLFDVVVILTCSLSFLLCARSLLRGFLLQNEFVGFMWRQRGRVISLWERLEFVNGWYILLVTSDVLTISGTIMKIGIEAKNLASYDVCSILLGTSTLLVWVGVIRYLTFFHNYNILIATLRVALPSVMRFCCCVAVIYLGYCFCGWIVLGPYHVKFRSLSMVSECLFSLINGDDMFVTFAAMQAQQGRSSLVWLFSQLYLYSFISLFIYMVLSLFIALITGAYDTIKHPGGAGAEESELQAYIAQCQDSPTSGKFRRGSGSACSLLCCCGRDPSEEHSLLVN
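TRPML1-DL cells, Tet-induced overnight (~16 h, 37 °C) at 1,500 cells/well, were loaded with Ca8 no-wash dye plus quencher for 45-90 min at room temperature. Compounds were pinned during FDSS kinetic reading; agonist 54-4 at EC80 (4 uM final) then added.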
Glioma ERSR ind = ER stress response induction in glioma. U87-MG GRP78 promoter luciferase reporter, 16 h. Potency, µM, inactives show at the top dose activation, usual class: activators. actives 0.02% (n = 420,000); active means well fitted activation curve with a large enough effect; inconclusive means small, poorly fitted or top-dose-only effect; inactive means no such curve, though single readings can be large or run the other way; further: potency means the concentration at half of the fitted maximal effect; series mostly up to about 76 µM; % of control where 0% means no effect; nearly all actives have a fitted effect of over 35% in size
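ERSR induction read as luciferase luminescence (Bright-Glo, 10 min at room temperature) in stably transfected human U87-MG glioma cells exposed to compounds for 16 h, using GRP78 as sensor.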
TRHR agonist = TRH receptor (human) agonism; actives 0.18% (n = 360,000); activation, % at 2 µM; TRHR cells, calcium flux fluo-8, FDSS agonist mode; AID 493084; in the data active means activation above about 30%; further: 0% is about no effect
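Agonist-mode FDSS calcium read (Ex 480/Em 530, 1 s cycles) in 1536-well TRHR cells with fluo-8 dye, after 10-cycle baseline and 23 nL compound addition; TRH at EC20 (10 nM final) added afterwards for the enhancer phase.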
TRPML1 ag = human mucolipin-1 channel agonism; Q9GZU1; TRPML1-expressing cells, Ca2+ dye fluorescence, FDSS; activation, % (test concentration not listed); actives 0.12% (n = 410,000); in the data active means activation above about 50%; inconclusive means mostly about 30% to 49%; further: 0% is about no effect
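Kinetic FDSS Ca2+ read in Tet-induced TRPML1-DL cells (ABD Ca8 dye plus quencher, 45-90 min RT loading): baseline, then compound, then 110 s agonist window; EC80 agonist 54-4 at 4uM final added afterwards for a 110 s antagonist window.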
TRHR PAM = allosteric enhancers of human TRH receptor. P34981. TRHR cells, fluo-8 calcium fluorescence, EC20 TRH enhancement. enhancement, % at 2 µM. actives 0.66% (n = 360,000). AID 493056; in the data active means enhancement above about 30%; further: 0% is about no effect
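TRHR-expressing cells loaded with fluo-8 calcium dye were read kinetically (ex 480/em 530) during compound addition, then stimulated with an EC20 of TRH (10 nM final). Enhancement of the Gq-mediated intracellular calcium response was scored.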
An asterisk follows results filed as active; ? = inconclusive; / = no result given. Only some compounds are listed: those with a hit (about 0.8% of all), similar ones and a draw of the others.

SMILES	TRPML1 blocker	Glioma ERSR ind	TRHR agonist	TRPML1 ag	TRHR PAM
CCc1ccc(OC)c(S(=O)(=O)NCCOc2ccccc2)c1	11.7	-4.9%	-1.7	-0.5	30.8*
CCN(CC)c1ccc(/C=C(\C#N)C(=O)c2ccc(Br)cc2)cc1	-4.5	1.2%	108.8*	79.2*	7.2
Cc1ccccc1C(=O)NNC(=S)NC(=O)c1ccc(Cl)cc1Cl	-1.6	5.1%	44.5*	0.1	-5.0
COc1ccc(CN2CCCC(Cn3cc(C(=O)N4CCCC4)nn3)C2)c(O)c1 (configuration not stated)	/	-2.4%	/	/	/
COc1ccc(CCNC(=O)c2cc(-c3ccc(C)cc3)nc3n[nH]c(-c4ccccc4)c23)cc1OC	-16.0	-1.2%	0.3	0.7	47.8*
CC(C)CSC1=NSC2=NC(=O)/C(=C\c3coc4ccccc4c3=O)C(=N)N12	-1.1	2.3%	51.0*	?	-2.6
O=C1CC(c2ccsc2)c2ccc3ccccc3c2N1 (configuration not stated)	45.7	3.0%	-0.4	0.8	36.7*
N=c1oc2cc(O)ccc2cc1C(=O)Nc1ccccn1	/	/	4.9	/	31.0*
Cc1nc2sc(C(c3ccco3)N3CCC(C)CC3)c(O)n2n1 (configuration not stated)	-8.5	-3.7%	0.2	0.1	-1.9
O=C(O)C(c1ccccc1)N1C(=O)/C(=C\c2ccc(O)c(O)c2)SC1=S (configuration not stated)	15.2	-5.1%	31.7*	16.2	-3.3
CCOc1cc2c(cc1/C=C/c1noc(C)c1[N+](=O)[O-])OC(C)C2 (configuration not stated)	-7.6	-6.8%	96.7*	0.6	5.0
Cc1ccc2[nH]c3c(c2c1)CN(C(=O)CC1(c2ccccc2)CC(=O)N(Cc2cccnc2)C1=O)CC3 (configuration not stated)	/	0.5%	/	/	/
O=C(c1cc(-c2ccccc2)on1)N1CCc2ccccc2C1	-0.8	5.1%	1.1	0.2	36.1*
COc1ccc(/C=N/NC(=O)CNC(=O)/C=C/c2ccco2)cc1OC	-0.2	-5.0%	-0.7	-0.1	6.7
O=C(CN(c1ccccn1)S(=O)(=O)c1ccc(F)cc1)Nc1ccccc1	-0.1	-2.3%	0.0	-0.4	-8.3
COC(=O)C1CCN(Cc2ccc3c(c2)CN(C(=O)c2cc4ccccc4n2C)CCO3)CC1	/	-4.3%	/	/	/
CCOC(=O)c1ccccc1NC(=O)CN(c1ccc(OCC)cc1)S(C)(=O)=O	/	/	0.3	/	34.5*
COC(=O)COc1cc(OCC(=O)OC)c2c(C)c(Cl)c(=O)oc2c1	-14.3	12.6%	0.3	-0.1	-1.1
NC(=O)NC(=O)COC(=O)CN1C(=O)C2CCCCC2C1=O (configuration not stated)	-6.8	-3.6%	0.5	0.2	35.6*
Cn1c(SCc2cccc3ccccc23)nnc1-c1ccco1	-0.7	0.4%	-0.7	0.1	-3.5
COc1cccc(C(C2=C(O)CC(C)(C)CC2=O)C2C(=O)CC(C)(C)CC2=O)c1 (configuration not stated)	9.6	-2.6%	0.0	0.1	34.5*
Cc1ccccc1CCNC(=O)Cn1ccc2cc(S(=O)(=O)N3CCCC3)ccc21	11.9	0.3%	-0.3	0.7	30.1*
Cc1nc2c(-c3ccccc3)c(C)nn2c(C)c1CCC(=O)O	-11.5	-6.4%	0.2	-0.6	-0.6
COCCNC(=O)/C(C#N)=c1\s/c(=C\c2ccccc2OC(F)F)c(=O)n1Cc1ccccc1	/	/	103.2*	/	-13.3
Cc1cccc(C(=O)NC(=S)Nc2ccccc2C(F)(F)F)c1	32.0	-1.3%	-0.3	1.3	31.6*
SMILES	TRPML1 blocker	Glioma ERSR ind	TRHR agonist	TRPML1 ag	TRHR PAM
C#CCNC(=O)C[C@@H]1C[C@@]2(C(=O)OCC)CCCC=C2N(Cc2ccc3c(c2)OCO3)C1=O	/	/	/	63.0*	/
COC(=O)c1ccccc1NC(=O)c1nc(-c2ccc(Cl)cc2)n2c1CCCCC2	-15.0	-3.1%	0.6	-0.7	34.8*
Cc1ccc(N2C(N)=C(C#N)C(c3ccsc3)C3=C2CC(C)(C)CC3=O)cc1 (configuration not stated)	-2.1	-2.1%	-1.0	57.2*	4.5
CSc1nnc(C)c(/C=C/Nc2ccc(Cl)cc2)n1	11.2	1.2%	30.7*	8.1	4.0
Cc1cccc(NC(=S)NC(=O)/C=C/c2ccco2)c1	17.7	4.0%	0.1	0.3	3.9
COc1ccccc1NC(=O)c1ccc(S(=O)(=O)N2CCCC2)cc1	-10.1	-2.8%	-0.1	-0.9	-4.2
COc1cc(CNC(C)(C)CO)ccc1OCC(=O)NC(C)(C)C	-8.4	-3.7%	0.2	1.1	-0.1
O=C(Oc1ccc2c(c1)OCO2)c1cccs1	-50.1*	-0.7%	0.3	-1.0	-1.0
CN1CCCCC1C(=O)N1CCC(Oc2cccc(CN3CCN(c4ccccn4)CC3)c2)CC1 (configuration not stated)	/	-3.8%	/	/	/
Cc1ccnc(NC(=O)CNC(=O)COc2ccccc2)c1	-1.8	3.0%	-0.6	-0.5	6.2
COC(=O)CSc1nc(N)c(C#N)c(-c2ccc(O)cc2)c1C#N	-6.0	-18.6%	-0.4	1.0	-2.5
COc1cc(/C=N/NC(=O)CNC(=O)/C=C/c2ccco2)cc(OC)c1OC	-8.5	2.4%	-0.3	-0.6	30.5*
N#Cc1cc(Cl)c(N2CCOCC2)cc1C#N	1.3	-0.9%	0.6	4.3	-3.2
Cc1cc2c(s1)c1cnn(Cc3c(Cl)cccc3Cl)c(=O)c1n2C	/	/	-0.8	/	2.7
COc1ccc(OC)c(/C=C2\Cc3ccccc3C2=O)c1	/	-2.5%	/	-0.1	/
COc1cc(C(=O)Nc2ccccc2-c2nc(-c3ccc(C)cc3)no2)cc(OC)c1OC	0.3	-1.2%	0.5	0.2	1.8
Cn1c(=O)c2c(O)cc(=O)[nH]c2n(-c2ccccc2)c1=O	-6.5	-7.2%	0.1	0.3	-4.6
CC1(C)CSC(=NCc2ccccc2)N1C(=O)c1cccc([N+](=O)[O-])c1	-6.4	11.5%	55.8*	94.5*	-28.6
COCCCNC(=O)C1CCN(c2nc(C)cc(C)n2)CC1	15.3	4.9%	0.7	0.2	36.5*
O=C(O)CSC1CC(=O)N(c2ccc(Cl)cc2)C1=O (configuration not stated)	-7.5	-2.4%	0.3	-0.1	3.4
Oc1c(C=Nc2cccc3cccnc23)sc2ccccc12	/	/	50.0*	/	9.5
CC(=O)c1c(C)n(C)c2ccc(OC(=O)c3ccc([N+](=O)[O-])cc3)cc12	-11.7	-3.6%	0.3	0.8	39.7*
Cc1cccc(C(=O)NC(=S)NNC(=O)c2ccccc2Cl)c1	17.6	?	35.2*	68.0*	-0.8
